Laboratory results reported in PubChem BioAssay AID1117319 (Southern Research Institute, 2015).
Several values for one entry are separate records, joined by “and”; a condition that tells them apart may be missing. Identical values can stand only once. Out of some 260,000 compounds screened, about 1,500 (0.58%) were called active. Not shown: some 5% with an inconclusive outcome.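 Rule for the calls: active = inhibition above a set limit at one or more doses, reproduced on every date tested; inconclusive = results disagree between test dates, or hit never tested in dose response; inactive = the rest.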 Only a sample is shown. Entries with a potency or affinity are not part of this list.

Target: Virion infectivity factor (Human immunodeficiency virus type 1 group M subtype B (isolate BH10)) + Virion infectivity factor (Human immunodeficiency virus type 1 group M subtype B (isolate BRU/LAI)) + Virion infectivity factor (Human immunodeficiency virus type 1 group M subtype B (isolate PCV12)) + Virion infectivity factor (Human immunodeficiency virus type 1 group M subtype B (isolate HXB2)) + DNA dC->dU-editing enzyme APOBEC-3G (Homo sapiens) (UniProt P69720+P69721+P69722+P69723+Q9HC16)
Test: inhibitors of Vif binding to APOBEC3G peptide, primary screen, biochemical, TR-FRET, GST-Vif 1-94, biotin-A3G peptide, dose response retest (AID 1117319);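 note: Vif residues 1-94 fused to GST binding biotinylated APOBEC3G peptide 110-148; 0% = full assay without inhibitor and 100% = GST in place of GST-Vif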
Details: hits give high values

inhibition, inactive:
Cc1cc(C(=O)OC(C)C(=O)NC2CCCCC2C)c2ccccc2n1 (configuration not stated) -2.6%
Cc1ccc(C)c(Nc2nc(-c3ccncc3)nc3ccccc23)c1 -7.92%
O=C(OCc1ccccn1)c1ccc(COc2ccc3ccccc3c2)o1 14.9%
N#CC(C(=O)NCCc1ccccc1)c1nc2ccccc2nc1N1CCOCC1 (configuration not stated) -2.43%
CCCCCCNC(=O)C(C#N)c1nc2ccccc2nc1N1CCOCC1 (configuration not stated) 5.51%
Cc1nn(-c2ccccc2)c2sc(C(=O)N3CCCCC3)cc12 -2.58%
CCCCN1C(=O)C(=O)N(CC(=O)c2ccc[nH]2)C1=O 5.74%
CCOC(=O)N1CCC(n2c(SCC(=O)Nc3nccs3)nc3ccsc3c2=O)CC1 -7.21% and 20.2%
COc1ccc(NC(=S)NCc2cccs2)cc1 0.47%
COC(=O)c1[nH]c2ccccc2c1NC(=O)CN1CCN(Cc2ccc3c(c2)OCO3)CC1 -1.82%
CCN(CC(=O)Nc1c(C(=O)OC)[nH]c2ccc(Cl)cc12)c1ccc2c(c1)OCO2 0.99%
COc1ccc(OCCN(C)C(=O)c2cccc(S(=O)(=O)N(C)c3ccccc3)c2)cc1 -4.53%
O=C1S/C(=C\c2cccs2)C(=O)N1c1ccc(O)cc1 -10.4%
CN(C)c1ccc(/C=C/C=C2/SC(=S)N(c3ccccc3)C2=O)cc1 19.3%
O=C(O)c1ccc(N2C(=O)/C(=C/C=C/c3ccccc3)SC2=S)cc1 7.15%
Cn1cccc1/C=C1\SC(=O)N(c2ccc(O)cc2)C1=O 4.46%
CC1(C)N=C(c2ccc(Cl)cc2)C(=O)N1 -0.69%
CNC(=O)c1ccsc1NC(=O)C1CCCN1S(=O)(=O)c1cccs1 (configuration not stated) -0.6%
O=C1N=C(N2CCCC2)S/C1=C\c1ccccc1 27.9%
O=C1N=C(N2CCOCC2)S/C1=C\c1cccs1 -6.4%
Cc1ccccc1-c1ccc(/C=C2/SC(N3CCOCC3)=NC2=O)o1 6.07%
NC1=NC(=O)/C(=C/c2cccs2)S1 10%
NC1=NC(=O)C(=Cc2ccccc2)S1 1.08%
O=C1N=C(N2CCOCC2)S/C1=C/c1cccs1 1.92%
O=C1N=C(N2CCOCC2)S/C1=C\c1ccc(-c2ccccc2Cl)o1 21.8%
Cc1ccc(-c2ccc(/C=C3\SC(N4CCOCC4)=NC3=O)o2)cc1 6.18%
O=C(CCc1nnc(CCc2ccccc2)o1)N1CCCCC1CCn1cccn1 (configuration not stated) -2.83%
CC(=O)NCCn1c(SCc2ccc(C)cc2C)nc2ccccc2c1=O -4.41%
COCc1cc(=O)[nH]c(N2CCN(C(=O)c3ccco3)CC2)n1 -8.81%
CCOc1ccc(NC(=O)c2cc3c(=O)n(C)c4ccccc4c3n2C)cc1 -12%
O=C(CNC(=O)c1cc2ccccc2o1)NCc1cccs1 15.4%
Clc1ccc(NCn2cncn2)nc1 10.8%
CCc1cccc(C)c1NC(=O)CO/N=C(\C)c1cc2ccccc2o1 -0.14%
CC(OC(=O)CCC1CCCCC1)C(=O)Nc1ccc(S(N)(=O)=O)cc1 (configuration not stated) 6.23%
O=C(O)c1cccc(-c2ccccc2)c1O 2.46%
O=C(O)c1cccc2cc(-c3ccccc3)oc(=O)c12 3%
Cc1oc2c(O)c(O)ccc2c(=O)c1-c1cnn(-c2ccccc2)c1 28.2%
Nc1c(O)ccc2c1C(=O)c1ccccc1C2=O 10.2%
CCOC(=O)C(C#N)=C1CCN(Cc2ccccc2)CC1 -5.62%
CN1CCN(S(=O)(=O)c2ccc(NC(=S)NC(=O)c3ccccc3)cc2)CC1 0.13%
Cc1ccc(C(=O)NC(=S)Nc2ccc(S(=O)(=O)N3CCN(C)CC3)cc2)cc1 1.48%
COc1ccc(CNC(=O)COC(=O)c2c(NC(C)=O)sc(C)c2C)cc1OC 1.62%
O=C(O)C1CC(=O)N(c2ccc(OCc3ccc(Cl)cc3Cl)cc2)C1 (configuration not stated) 4.2%
N#CC(C#N)=c1ccc2c(c1)N1C3=C(CCCC3)CC3CCCCC31N=2 (configuration not stated) 20.5%
CC(CCc1ccccc1)NC(=O)C1CCN(S(=O)(=O)N2CCOCC2)CC1 (configuration not stated) -3.69%
O=C(O)c1ccc(-n2nc(C(F)(F)F)c3c2CCCC3)cc1 0.77%
COC(=O)c1ccc(-n2nc(C(F)(F)F)c3c2-c2ccoc2CC3)cc1 14.2%
O=C(CCn1c(=S)oc2ccccc21)NC1CCCCCCC1 -0.87%
CCCC1CC(C#N)N(N(C)C)C1=C(C#N)C#N (configuration not stated) -4.37%
CN1c2ccccc2C(O)=C(C(=S)Nc2ccc(F)c(Cl)c2)S1(=O)=O -0.79%
Cc1ccc(NC(=S)C2=C(O)c3sccc3N(C)S2(=O)=O)cc1 10.2%
CC(C)n1ncc2c(C(=O)NCCc3ccc(S(N)(=O)=O)cc3)cc(C3CC3)nc21 1.54%
COc1ccc(CCNC(=O)Cn2cnc3c(cnn3C(C)(C)C)c2=O)cc1OC -3.55%
COc1ccc(C(=O)Nc2nc3ccc(S(C)(=O)=O)cc3s2)cc1 -53.8%
Cc1cc(C)nc(NS(=O)(=O)c2ccc(N/C=C/C(=O)c3ccc(Cl)c(Cl)c3)cc2)n1 32.2%
Cc1ccc(NC(=O)COC(=O)c2ccc(S(=O)(=O)N3CCCC3)cc2)cc1 -1.07%
Cc1ccc(C(=O)OCC(=O)Nc2ccc(S(N)(=O)=O)cc2)c(O)c1 -10.3%
Cc1ccc(NC(=O)CNc2cccc(C)c2C)c(C)c1 21.8%
NS(=O)(=O)c1ccc(N=Nc2c(O)ccc3ccccc23)cc1 9.6%
CN(C)c1ccc(N=Nc2ccc(S(N)(=O)=O)cc2)cc1 5.84%
Cc1c(C#N)c(O)[nH]c(=O)c1N=Nc1ccc(S(N)(=O)=O)cc1 3.16%
Nc1nc(N)c(N=Nc2ccc(S(N)(=O)=O)cc2)c(=O)[nH]1 1.9%
